# Reference: article PMC4552634, “A New Set of Chemical Starting Points with Plasmodium falciparum Transmission-Blocking Potential for Antimalarial Drug Discovery” (PLoS ONE, 2015)
# The campaign covered roughly 13,000 compounds. About 3,200 (25%) showed an effect of 50% or more. This is one part of the list.
# Test system: P. falciparum stage V gametocytes
# Parameters: BacTiter-Glo ATP luminescence viability of purified stage V gametocytes in 384-well plates, per cent inhibition versus DMSO
# Details: 48 h, 5 µM; inhibitor
row,SMILES,% Inhibition [%]
1,CN1CCC(C(=O)Nc2cccc(-c3ccc(-c4nc5ccc(C(F)(F)F)cc5[nH]4)cc3)c2)CC1 [TCMDC-132190],21.59
2,COC(=O)c1ccc(CC(C)NCC(O)c2cccc3ccccc23)cc1 (stereo not drawn) [TCMDC-131432],16.03
3,CC1(C)N=C(N)N=C(N)N1c1ccc([N+](=O)[O-])cc1 [TCMDC-124128],35.22
4,COc1ccc(NC(=O)CSc2nc(-c3ccccc3Cl)ns2)cc1 [TCMDC-123543],61.96
5,O=C(Nc1ccc(-c2ccc(-c3nc4ccccc4[nH]3)s2)cc1)Nc1ccsc1 [TCMDC-133219],69.14
6,CCCC(CNCc1cccc(SC(F)(F)F)c1)CNc1cc(=O)c2ccccc2[nH]1 (stereo not drawn) [TCMDC-139431],19.28
7,O=C(Nc1ccc(Cl)cc1)Nc1ccc(-c2csc(-c3nc4ccccc4[nH]3)c2)cc1 [TCMDC-133174],10.18
8,CCCCSc1c(CNCCCCCCNCc2ccc3ccccc3c2SCCCC)ccc2ccccc12 [TCMDC-137825],112.9
9,CN1CCC(Oc2ccc(Nc3nccc(NCC(O)c4ccccc4)n3)cc2Cl)CC1 (stereo not drawn) [TCMDC-136471],60.18
10,O=C(/C=C/c1ccc(Cl)c(Cl)c1)NC1CCC(CN2CCC(c3c[nH]c4cc(O)ccc34)CC2)CC1 (stereo not drawn) [TCMDC-139642],41.76
11,CN(C)CCOc1cc(NC(=O)Nc2ccc(-c3ccccc3)cc2Cl)ccc1I [TCMDC-139140],-41.53
12,Cc1ccc(NC(=O)c2ccc(C(=O)NC3CCN(CC4CCCCC4)CC3)cc2)cc1 [TCMDC-136747],-26.65
13,CC(=O)Nc1cccc(C(=O)Nc2cccc(-c3ccc(-c4nc5ccc(F)cc5[nH]4)cc3)c2)c1 [TCMDC-132139],-25.67
14,CCCCC(O)c1cc(O)c2c(c1)OC(C)(C)CC2C1=CCN(Cc2ccc3ccccc3c2)CC1 (stereo not drawn) [TCMDC-131420],-23.67
15,Cc1cc(N[C@@H](Cc2ccccc2)C(=O)NC2CCCC2)nc(NCCc2ccc(F)cc2)n1 [TCMDC-134784],110
16,COc1ccc(-c2ccc(CNCc3ccsc3)cc2)cc1S(=O)(=O)NCCN1CCCC1 [TCMDC-132283],107.3
17,O=C(Nc1ccccc1F)NC1CCN(c2ccnc(Nc3ccc(F)cc3)n2)C1 (stereo not drawn) [TCMDC-133603],-76.2
18,C=CCNC(CCCCC)c1ccc(OCCOc2ccc(C(CCCCC)NCC=C)cc2)cc1 (stereo not drawn) [TCMDC-137483],106.6
19,CN(C)C(CNc1ncnc2cc(Cl)ccc12)Cc1ccccc1 (stereo not drawn) [TCMDC-124600],-0.01557
20,CO/C(=C\C=C\c1cc2cc(Cl)c(Cl)cc2[nH]1)C(=O)NCCCN1CCN(c2cccc(OCC(=O)Nc3ccccc3)c2)CC1 [TCMDC-139822],-45.25
21,Cc1cccc2[nH]c(-c3ccc(-c4ccc(CN5CCN(C6CCN(C)CC6)CC5)cc4)cc3)nc12 [TCMDC-133865],83.09
22,O=C(CN1CCC2(CCC1=O)CC(=O)c1ccccc1O2)NCCN1CCOCC1 (stereo not drawn) [TCMDC-133148],11.41
23,CCc1cn2c3c(cc(C(=O)N[C@@H](Cc4ccccc4)[C@H](O)CNC4CCC4)cc13)N(C)S(=O)(=O)CC2 [TCMDC-135674],32.1

row,SMILES,% Inhibition [%]
1,COc1ccc(-c2nonc2NC(=O)c2cccc(Cl)c2)cc1OC [TCMDC-125401],22.75
2,COc1ccc(CNc2ccnc(-n3cnc4cc(C)c(C)cc43)n2)cc1Cl [TCMDC-135878],49.39
3,CC(=O)Nc1ccc(S(=O)(=O)N2CCN(c3nc(NC4CCCC4)c4ccccc4n3)CC2)cc1 [TCMDC-123869],2.309
4,CCN(CC)CCn1c(=N)n(CC(=O)c2ccc(-c3ccccc3)cc2)c2ccccc21 [TCMDC-124026],67.24
5,CC(CN1CCN(C)CC1)C(=O)Nc1ccc(-c2ccc(-c3nc4ccc(F)cc4[nH]3)cc2)cc1 (stereo not drawn) [TCMDC-136777],4.283
6,Nc1nccc2ccc(-c3cccc(OCc4ccccc4)c3)cc12 [TCMDC-133430],24.46
7,COc1cccc(OC)c1C(=O)Nc1cccc(-c2nn3ccccc3c2-c2ccnc(Nc3cccc(F)c3)n2)c1 [TCMDC-135847],-55.46
8,COc1cc2c(C3CCN(CC4CCC(NC(=O)/C=C/c5ccc(Cl)c(Cl)c5)CC4)CC3)c[nH]c2cn1 (stereo not drawn) [TCMDC-140245],13.08
9,Cc1cccc2[nH]c(-c3cccc(-c4cccc(NC(=O)NCc5ccccc5)c4)c3)nc12 [TCMDC-133159],13.2
10,CC1CCN(c2nc(C(=O)Nc3cccc4c3CCCC4)c(C(C)C)s2)CC1 [TCMDC-134662],11.59
11,CC(=O)Nc1nc(-c2ccccc2)[nH]c1C(N)=O [TCMDC-131311],-1.405
12,COc1cc(NCC(CN)Cc2ccc3c(c2)OCO3)nc2ccccc12.Cl (stereo not drawn) [TCMDC-140387],69.08
13,OC(CNc1ccnc(Nc2ccccc2)n1)c1cccc(C(F)(F)F)c1 (stereo not drawn) [TCMDC-136588],30.58
14,O=C(NCC1CCN(Cc2cccc(C(F)(F)F)c2)C1)c1cc(-c2cccc(F)c2)cs1 (stereo not drawn) [TCMDC-134484],54.37
15,CC(Cl)=CCc1c(C)[nH]c2c(ccc3ccccc32)c1=O [TCMDC-124085],30.93
16,CCCSc1nc2c(c(=O)n1CCc1ccccc1)C1(CCCC1)Cc1ccccc1-2 [TCMDC-123890],-17.67
17,CCN(CCO)Cc1ccc(-c2ccc(NS(=O)(=O)c3cccc4cccnc34)cc2)cc1 [TCMDC-136477],-29.46
18,CS(=O)(=O)c1ccc(CCNCc2ccc(-c3ccc(CN(C(=O)c4ccco4)C4CCN(Cc5ccccc5)CC4)cc3)nc2)cc1 [TCMDC-141510],87.45
19,CCN(CC)CCN(Cc1ccc(-c2ccc(C(F)(F)F)cc2)cc1)C(=O)Cn1c(CCc2c(F)cc(F)cc2F)nc(=O)c2ccccc21 [TCMDC-140967],61.03
20,COc1cc2nc(NCC3CCCO3)n3nc(-c4ccccc4)nc3c2cc1OC (stereo not drawn) [TCMDC-125295],-4.624
21,COc1ccc2nccc(N(C)CC3(O)CCN(CC(O)c4ccc5c(c4)NC(=O)CS5)CC3)c2n1 (stereo not drawn) [TCMDC-141471],38.6
22,COc1cccc(C(=O)NC(c2ccccc2OC)c2cc(Cl)c3cccnc3c2O)c1 (stereo not drawn) [TCMDC-125612],79.98
23,CCCCCCNC[C@@H](O)[C@H](Cc1ccccc1)NC(=O)c1cc(NCC)cc(N2CCCCS2(=O)=O)c1 [TCMDC-135218],27.85

row,SMILES,% Inhibition [%]
1,COC(=O)c1cccc(CNCc2cccc(-c3ccc(-c4nc5ccccc5[nH]4)cc3)c2)c1.O=C(O)C(F)(F)F [TCMDC-132959],-6.074
2,Cc1cc(-c2cnc(N)c(-c3ccc(N4CCN(C)CC4)nc3)c2)cc(C)c1O [TCMDC-133346],-63.65
3,COc1ccc(Nc2cc(C)nc(NCc3ccc4c(c3)OCO4)n2)cc1 [TCMDC-136332],81.18
4,Clc1cc(Br)ccc1-c1ccc(CNCC2CCNCC2)o1 [TCMDC-124617],29.69
5,OCCN1CCN(C(=S)NC2CCCCC2)CC1 [TCMDC-123848],-10.92
6,CCN(CC)/C(=N/C(=N)Nc1ccc(C)cc1)NCCCCCCN/C(=N\C(=N)Nc1ccc(C)cc1)N(CC)CC [TCMDC-131810],116.5
7,CCOc1cc(C(=O)NCCN2CCCCC2)ccc1-c1nc2ccc(Cl)cc2[nH]1 [TCMDC-140913],5.667
8,CN(C)CCCOC(=O)c1cc2cc(-c3ccccc3)ccc2n1S(=O)(=O)Cc1ccccc1 [TCMDC-139121],46.9
9,COc1cc(C2=NN(S(=O)(=O)c3c(C)cc(C)cc3C)CCCC2)ccc1Cl [TCMDC-136217],20.4
10,CC1CN(Cc2cccc(C#N)c2)CCN1c1ccc(NC(=O)c2cccs2)cc1 (stereo not drawn) [TCMDC-134969],-7.267
11,COc1ccccc1-n1ccnc1SCC(=O)Nc1cccc(C(F)(F)F)c1 [TCMDC-123546],51.1
12,O=C(N[C@@H](CC1CCCCC1)C(=O)NC1CCCc2ccccc21)c1ccc(O)c(-c2cccc(C(F)(F)F)c2)c1 (stereo partly drawn) [TCMDC-140821],14.55
13,Cc1ccc2c(NN=Cc3cccc(F)c3)cc(C)nc2c1 [TCMDC-142067],59.3
14,CN(c1cc(NC(=O)c2cccs2)ccn1)C1CCN(Cc2cccc(C#N)c2)CC1 [TCMDC-134970],39.85
15,CC(C)C[C@@H](NC(=O)OC(C)(C)C)C(=O)Nc1ccc(Cc2ccc(NC(=O)[C@@H](CC(C)C)NC(=O)OC(C)(C)C)cc2)cc1 [TCMDC-131869],-46.99
16,Cc1ccc(NC(=O)Nc2ccc(Br)cc2)cc1OCCN(C)C [TCMDC-140087],-42.58
17,Cc1cc(N[C@@H](Cc2ccccc2)C(=O)NCc2cccs2)nc(NCC2CCCCC2)n1 [TCMDC-134930],-30.67
18,COc1cc(CNCCCNc2cc(=O)c3ccccc3[nH]2)c2c(c1)C(C)CN2C(=O)OC(C)(C)C (stereo not drawn) [TCMDC-140390],-23.23
19,Cc1ccc2[nH]ncc2c1N(CC1CCCCC1)c1ccnc(Nc2ccc(OCC(O)CN3CC=CCC3)cc2)n1 (stereo not drawn) [TCMDC-138794],108.6
20,O=C(Nc1cccc(C(F)(F)F)c1)NC1CCN(c2ccnc3cc(Cl)ccc23)C1 (stereo not drawn) [TCMDC-133406],-28.21
21,CC1(C)N=C(N)N=C(N)N1OCc1cccs1 [TCMDC-131654],20.54
22,O=C(Nc1ccc(N2CCCN(Cc3cccc(F)c3)CC2)cc1)c1ccccc1 [TCMDC-135014],-40.3
23,O=C(Cc1cccc(Cl)c1)N1CCc2cc3nccc(N4CCN5CCC[C@H]5C4)c3cc21 [TCMDC-140038],0.313
